Rows were chosen to be rich in hits. Some 2.8% of all compounds tested hit in one or more screens of this group.
PI5P4Ka inh – blocks human PI5P4K alpha kinase activity; hit rate 1.2% among 330,000; max response, %; PI5P4Kalpha enzyme, ADP-Glo luminescence, 60 min; stronger effect = lower value; AID 652105; active = max response of -50% or lower; inconclusive = between -30% and -50%; inactive = -30% or higher; also: value at the top dose of about 77 µM; % is scaled to controls: 0 for no effect and ±100 for the full control effect
Target sequence (P48426 whole entry, looked up): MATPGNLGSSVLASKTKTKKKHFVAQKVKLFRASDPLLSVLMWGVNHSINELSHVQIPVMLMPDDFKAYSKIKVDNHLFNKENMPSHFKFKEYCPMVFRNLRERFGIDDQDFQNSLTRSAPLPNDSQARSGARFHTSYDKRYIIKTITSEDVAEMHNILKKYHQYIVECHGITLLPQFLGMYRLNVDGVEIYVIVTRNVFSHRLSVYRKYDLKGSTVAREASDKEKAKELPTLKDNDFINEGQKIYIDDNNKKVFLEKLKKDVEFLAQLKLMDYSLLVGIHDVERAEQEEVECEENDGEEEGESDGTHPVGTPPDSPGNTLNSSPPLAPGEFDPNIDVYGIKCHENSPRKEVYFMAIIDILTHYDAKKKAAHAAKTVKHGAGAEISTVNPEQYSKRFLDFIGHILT
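PI5P4Kalpha ADP-Glo assay; 5 microM ATP final; 60 min RT reaction; HEPES pH 7.4/EGTA/CHAPS, 5% DMSO; controls lacking substrate or enzyme; luminescent end-point.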
POLI inh – blocks human DNA polymerase iota activity; Potency, µM (top dose mostly 115 µM), inactives show at the top dose activity, negative = inhibition, most hits filed as inhibitors; Pol iota fluorescent replication assay, 10 min; Q9UNA4; AID 588590; hit rate 1% among 390,000; also: potency is read from the fitted curve at half-maximal effect
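Fluorescent replication assay read twice, at 0 min and 10 min after adding 50 nM (final) substrate. Enzyme (10 nM) and compounds were first incubated 15 min at room temperature; enzyme-free buffer wells were negative controls.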
WRN inhibitor – inhibitors of human WRN helicase | Q14191 | WRN helicase unwinding, fluorescent forked duplex, kinetic | Potency, µM (highest dose often 114 µM), inactives show at the highest dose activity change, negative = inhibition, actives largely listed as inhibitors | hit rate 0.46% among 360,000; also: potency is read from the fitted curve at half-maximal effect; % is scaled to controls: 0 for no effect and ±100 for the full control effect; nearly all actives have a fitted effect of over 55% in size
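WRN at 20 nM final was preincubated with compound for 15 min at room temperature; reaction started with 100 nM forked duplex oligonucleotide carrying fluorophore and quencher plus 2 mM ATP (final). Unwinding followed kinetically by red fluorescence (ex 525/em 598 nm).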
Pol beta inh – DNA polymerase beta (human) inhibition | Potency, µM (highest dose often 114 µM), for the others: top-dose activity change, negative = inhibition, hits mostly inhibitors | P06746 | hit rate 1.3% among 340,000 | Pol beta primer extension/strand displacement, fluorescence kinetic; also: potency is read from the fitted curve at half-maximal effect; % is scaled to controls: 0 for no effect and ±100 for the full control effect
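Human Pol beta at 10 nM; strand-displacement substrate 50 nM final. Compound exposure 15 min at room temperature before start, reaction 10 min at room temperature.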
Pol eta inh – inhibitors of human DNA polymerase eta. Potency, µM (titrated, usually from 114 µM), inactives show at the top dose activity change, negative = inhibition, most hits filed as inhibitors. recombinant Pol eta, fluorescent DNA replication assay. AID 588591. hit rate 1.2% among 390,000. Q9Y253; also: potency is read from the fitted curve at half-maximal effect; % is scaled to controls: 0 for no effect and ±100 for the full control effect
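Pol eta (10 nM) was preincubated with compounds for 15 min at room temperature, after which fluorescent replication substrate (50 nM final) was added to start the reaction. Fluorescence was read kinetically at 0 and 10 min.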
POLK inh – DNA polymerase kappa (human) inhibition; Q9UBT6; purified Pol kappa, fluorescent DNA synthesis assay, 10 min; Potency, µM (series often up to 107 µM), for inactives: at the top dose activity, negative = inhibition, hits mostly inhibitors; hit rate 0.53% among 400,000; also: potency is read from the fitted curve at half-maximal effect; % is scaled to controls: 0 for no effect and ±100 for the full control effect
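Pol kappa 10 nM + cpd, 15 min RT; start w/ substrate 50 nM final; fluorescence kinetic read, 0 and 10 min. Neg ctrl: buffer, no enzyme.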
The depositor's hits bear a star; ? = inconclusive; · = no result given; [ ] = dose if it differs, or a comment. Unless noted, calls follow the shape of the dose curve; as a rule, active = well fitted curve in the direction sought with a large enough effect; inconclusive = small, poorly fitted or top-dose-only effect, or another doubt; inactive = no such curve, though single readings can be large; an effect the other way counts as inactive or inconclusive.

SMILES	PI5P4Ka inh	POLI inh	WRN inhibitor	Pol beta inh	Pol eta inh	POLK inh
Cc1ccccc1CSc1ncc(Cl)c(C(=O)Nc2nc3ccc(F)cc3s2)n1	·	0.5%	·	-0.5%	-12.6%	-21.0%
CCOC(=O)c1ccc(CN(Cc2ccc(Cl)cc2Cl)S(=O)(=O)c2ccc(F)c(C)c2)cc1	·	12.1%	·	-0.8%	-9.5%	-0.6%[60.1 µM]
CNC(=O)C1CC(=O)N(c2ccc(OCC(=O)Nc3ccccc3)cc2)C1 (centres undefined)	-65.8*	7.5%	-27.2%	·	31.6µM*	-22.4%
O=C(COC(=O)c1ccccc1Nc1ccc(SC(F)F)cc1)NCc1ccco1	-4.3	-2.7%	2.9%	30.6%	-10.4%	-11.4%
Cc1cccc(-c2noc(-c3cccnc3NCc3ccccc3Cl)n2)c1	·	-3.9%	·	-28.9%	-18.1%	-13.5%
COc1ccc(-n2cc(C(=O)N(C)c3cc(C)ccc3OC)c3ccccc3c2=O)cc1	·	?	·	17.1%	-10.2%	-2.1%
Cc1sc2ccccc2[n+]1CC(=O)O	5.4	?	50.1µM*	0.3%	-5.8%	-0.5%
CCOC(=O)C1=C(C)N(C)C(=O)NC1c1cc2c(cc1[N+](=O)[O-])OCO2 (centres undefined)	-2.7	2.82µM*	0.6%	17.8µM*	-14.1%	?
CCOc1cc(/C=C2\C(=O)N(Cc3ccc(C)cc3)C(C)=C2C(=O)OC)ccc1O	3.5	-1.5%	79.4µM*	-1.4%	-7.4%	-11.9%
O=C(O)C(Cc1ccc(Cl)cc1)NS(=O)(=O)c1ccc(Cl)cc1 (centres undefined)	-1.1	38.1%	0.3%	12.7%	-20.0%	-4.3%
Cc1ccc(-c2cc(C(=O)Nc3ccccc3C)c3ccccc3n2)o1	?	0.1%	-22.7%	10µM*	?	-7.8%
CC(=O)c1cccc(NC(=O)CN2C(=O)c3ccccc3C2=O)c1	-3.0	63.0%	8.3%	18.1%	-16.3%	-15.2%
CCCCCn1c(C)c2c(OCC)cccc(=O)c2c1C	-6.5	?	-3.1%	0.7%	-26.0%	-18.2%
O=c1cc(-c2ccc(F)cc2)nc(SCc2nc(-c3ccc(Cl)cc3)no2)[nH]1	·	-24.7%	·	6.0%	5.1%	-4.7%[60.1 µM]
CCn1c(SCC(=O)Nc2ccccc2OC)nc2ccccc2c1=O	·	23.2%	-8.1%	30.6%	3.6%	-12.0%
Cc1cc(C)c(CSc2nnc(C)n3c2cc2occc23)c(C)c1	·	-5.6%	·	?	-15.8%	-15.1%
Cc1[nH]n(-c2ccccc2)c(=S)c1C=Nc1cccc([N+](=O)[O-])c1	-105.1*	22.9%	-19.3%[57.1 µM]	50.3%	-12.1%	-5.1%
COc1cc(/C=C2\C(=O)ON=C2c2ccccc2)cc(Cl)c1O	-66.8*	?	?	-24.7%	-14.5%	-9.7%
CCOC(=O)C1CCN(c2ncnc3c2nnn3C)CC1	·	8.2%	·	-3.0%	-7.8%	-5.8%[60.1 µM]
O=c1c2c(-c3ccco3)csc2nc(SCc2cn3cccnc3n2)n1-c1ccccc1	-66.7*	?	56.2µM*	-1.0%	11.2µM*	-22.6%
CCc1ccc2nc(NC(=O)c3ccc4c(=O)[nH]c(CN5CCOCC5)nc4c3)sc2c1	·	?	?	79.4µM*	50.1µM*	-21.3%
COc1ccc(N2CC(C(=O)Nc3ccc(S(=O)(=O)Nc4nccs4)cc3)CC2=O)c(OC)c1 (centres undefined)	-15.8	?	1.7%	·	50.1µM*	?
O=C(O)c1ccccc1NS(=O)(=O)c1ccc2c3c(cccc13)C(=O)N2	·	?	-29.2%	0.2%	3.3%	-9.5%
COCCNC(=O)c1cc2ncc(Br)cn2n1	·	-5.8%	0.7%	23.3%	-8.6%	0.0%
COc1ccccc1C(c1c(O)nc(SC)[nH]c1=O)c1c(O)nc(SC)[nH]c1=O	-51.3*	8.7%	-12.7%	·	-14.9%	-8.7%
SMILES	PI5P4Ka inh	POLI inh	WRN inhibitor	Pol beta inh	Pol eta inh	POLK inh
CCOC(=O)C1=C(O)/C(=C\c2ccc(CNS(=O)(=O)c3ccc(Br)cc3)o2)N=C1C	-57.8*	15.8µM*	44.7µM*	-23.8%	22.4µM*	50.1µM*
CN(Cc1ccccc1)C(=O)Cn1c(=O)c2cccn2c2ccc(F)cc21	·	79.9%	·	2.5%	1.0%	4.0%
O=C(NCCCc1ccccc1)c1cccc(NC(=O)C2CC2)c1	-3.6	27.4%	5.3%	·	-9.3%	-1.5%
Cc1nc2c(nc1C)C(=O)c1ccccc1C2=O	-0.3	12.7%	-9.3%	·	?	-15.1%
COCCCNc1ncnc2sc3c(c12)CCC(C)C3 (centres undefined)	2.6	4.3%	-1.2%	1.1%	-12.6%	-5.1%
Cc1cc2ccccc2c[n+]1CC(=O)c1ccc(F)cc1	·	40.9%	·	·	·	-3.4%
CCN1/C(=C/C=C/C=C/C=C/c2sc3ccccc3[n+]2CC)Sc2ccccc21	?	?	-29.6%	-9.7%	-15.9%	-2.0%[60.1 µM]
COc1cc(/C=C(\C#N)C(=O)Nc2cccc(C(=O)O)c2)ccc1OCc1ccc(C)cc1	-24.2	63.3%	-25.4%	?	-18.4%	-10.8%
N=C1/C(=C\c2ccc(OC(=O)c3ccco3)cc2)C(=O)N=C2SC(N3CCCCC3)=NN12	-51.5*	?	-20.7%	-5.4%	?	?
COc1ccc(/C=N/NC(=O)c2[nH]c3ccc(Br)cc3c2-c2ccccc2)c(C(=O)O)c1OC	-16.2	?	?	?	31.6µM*	1.8%
CC(=O)Nc1ccc(NC(=O)C(C)Sc2nc3ccccc3c(=O)n2Cc2ccco2)cc1 (centres undefined)	0.4	18.4%	-8.5%	·	-19.7%	-10.8%
Cc1ccc(NC(=O)c2ccccc2O)cc1	2.1	-6.1%	3.2%	6.3%	-14.8%	4.1%
Cc1ccc(/C=C2/C(=O)ON=C2c2ccccc2)o1	?	3.98µM*	?	-6.9%	35.5µM*	22.4µM*
CCN(CC)c1ccc(NC(=O)c2cc(S(=O)(=O)N3CCc4ccccc43)cn2C)c(C)c1	·	13.6%	·	0.5%	-11.2%	-9.9%
Fc1ccc(/C=C2\CCCC3=C2Nc2ncnn2C3c2ccc(F)cc2)cc1 (centres undefined)	-8.5	-12.9%	50.1µM*	30.2%	-13.7%	-16.2%
C=CCN(c1ccccc1)S(=O)(=O)c1cccc(C(=O)NNC(=O)c2ccccc2O)c1	-55.6*	13.4%	-24.1%	·	2.3%	-10.2%
Fc1ccc(/C=C/c2ccc3ccccc3n2)cc1	·	-4.1%	·	·	·	?
CC1=C(C(=O)OC(C)C)C(c2ccc(Cl)cc2)n2c(sc(=Cc3ccc(OCC(=O)O)cc3)c2=O)=N1 (centres undefined)	-22.3	·	?	·	·	·
CCOC(=O)C1=C(O)/C(=C/c2ccc(CNC(=O)C(=O)Nc3ccc(C)cc3)o2)N=C1C	?	-13.6%	?	?	?	-19.6%

High-throughput results: PubChem, National Center for Advancing Translational Sciences (NCATS)
